Reference: PubChem BioAssay (NCI)
About 83,000 compounds went through this panel and 20% of them were active in at least one assay; those are over-represented in the sample as a whole.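 Results are percent growth after 48 hours of single-concentration exposure. 100 means growth as in untreated cells, lower positive values show inhibition; negative values down to -100 show cell death.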 Unmarked numbers belong to inactive results. Calls of active or inactive are those of the source. Rule for the calls: active = growth percent below 10; inactive = the rest.

Key:
Test in all cases: NCI-60 one-dose screen, 48 h (100 = growth as untreated, 0 = no growth, -100 = all killed)
Conditions in all cases: 10 µM unless noted
NCI-H226 lung = system: NCI-H226 lung
NCI-H322M lung = system: NCI-H322M lung
HOP-62 NSCLC = system: HOP-62 NSCLC
NCI-H460 lung = system: NCI-H460 lung
HOP-92 NSCLC = system: HOP-92 NSCLC
NCI-H522 lung = system: NCI-H522 lung
A549/ATCC NSCLC = system: A549/ATCC NSCLC
786-0 renal = system: 786-0 renal
COLO 205 colon = system: COLO 205 colon
DU-145 prostate = system: DU-145 prostate

| Compound | growth (NCI-H226 lung) | growth (NCI-H322M lung) | growth (HOP-62 NSCLC) | growth (NCI-H460 lung) | growth (HOP-92 NSCLC) | growth (NCI-H522 lung) | growth (A549/ATCC NSCLC) | growth (786-0 renal) | growth (COLO 205 colon) | growth (DU-145 prostate) |
| --- | --- | --- | --- | --- | --- | --- | --- | --- | --- | --- |
| C#Cc1nc(C2=C(C)C(O)/C(=N/O)C2)cs1 (stereo unspecified) | 107% | 102% | 111% | 104% | 41.8% | 15.5% | 96.5% | -92.2% (active) | 128% | 87% |
| CC1=C(C)C(=O)C(Nc2ccccc2)=C(Cl)C1=O | 96.9% | 99.3% | 92.6% | 95.7% | 46% | 83.5% | 99.8% | 99.2% | 107% | 101% |
| CS(=O)(=O)c1ccc(-c2nc3ccccn3c2C=Nc2ccc(Cl)cc2)cc1 | 102% | 76.7% | 82.8% | 57.7% | 98.5% | 58.6% | 72.1% | 69.5% | 99.6% | 61.3% |
| Clc1ccc2oc3c(NCCCn4ccnc4)c4ccccc4nc3c2c1 | 40% | 41.5% | 66.2% | -25.9% (active) | 47.2% | 48.3% | 32.7% | 6.65% (active) | 55.2% | 21.9% |
| Cc1cc(C(=O)Nc2sc3c(c2C(N)=O)CCC(=O)C3)ccc1OCCN1CCCCC1 | 109% | 111% | 119% | 99.4% | 113% | 90.8% | 81.1% | 111% | 106% | 99.2% |
| Cc1cc(C(NC(=O)CCCCCNc2cccc3c2C(=O)N(C2CCC(=O)NC2=O)C3=O)c2cccnc2)c(O)c2ncccc12 (stereo unspecified) | 14.2% | 3.62% (active) | 10.2% | 13.6% | -3.51% (active) | 23.4% | 28% | 9.13% (active) | 2.37% (active) | 34.8% |
| N#Cc1c(-c2ccc(Cl)cc2)nc(SCc2ccc(F)cc2)nc1N1CCNCC1 | 101% | 76.7% | 80.8% | -70.2% (active) | 6.64% (active) | 94.1% | 60.2% | 62.5% | -27.2% (active) | 61% |
| COc1cc2nc(-c3ccc(Cl)cc3)cc(OCCCNCC3CCCO3)c2cc1OC (stereo unspecified) | 75.8% | 66.7% | 64.3% | 30.2% | 35.4% | 45.1% | 53.2% | 43.3% | 33.5% | 49.2% |
| C#Cc1nc(C2=C(C)C(=N\O)/C(=N/O)C2)cs1 | 101% | 99.2% | 101% | 97% | 88.5% | 91.8% | 95.3% | -90.9% (active) | 118% | 92.2% |
| N/C(=N\c1nc2c(Cl)cc(Cl)cc2s1)C(Cl)(Cl)Cl | 73.5% | -55.6% (active) | 20.1% | -1.22% (active) | 46.4% | 82.4% | -12.9% (active) | 85.4% | -16% (active) | -27.8% (active) |
| Cc1ccc(CNS(=O)(=O)/N=C2\NC(=O)NC2=C(Cl)Cl)cc1 | 79.1% | 99.9% | 46.2% | 75.3% | -1.1% (active) | 36.8% | 99.2% | 36.6% | 113% | 32.6% |
| Cn1ccnc1C(=O)/C=C/c1ccc(NC(=O)Nc2ccc(Cl)cc2)cc1 | 81.9% | 95.1% | 94.8% | 59.6% | 104% | 78.2% | 86.8% | 56.8% | 95.9% | 75.7% |
| COC(=O)C(Cc1ccccc1)NS(=O)(=O)/N=C1\NC(=O)NC1=C(Cl)Cl (stereo unspecified) | 107% | 91.4% | 101% | 97.6% | 49.9% | 96.2% | 105% | 77% | 133% | 105% |
| O=C(N/N=C/c1ccc[nH]1)c1[nH]c2ccc(Br)cc2c1-c1ccccc1 | 35.9% | 32.4% | 22.2% | 2.17% (active) | 15.5% | -20.2% (active) | 17.6% | 13.7% | 6.05% (active) | 20.6% |
| CS(=O)(=O)c1ccc(-c2nc3ccccn3c2-c2nc3ccc([N+](=O)[O-])cc3[nH]2)cc1 | 92.2% | 92% | 105% | 101% | 93.7% | 92.4% | 99.8% | 101% | 103% | 99.8% |
| Nc1cc(-c2c[nH]c3ccccc23)nc2cc(-c3c[nH]c4ccccc34)nn12 | 67.3% | 80.8% | 95.3% | 4.94% (active) | 72.5% | 43% | 58.3% | 46.8% | 49.4% | 40.2% |
| O=C(O)CCCCCN1C(=O)/C(=C/c2ccc(O)c(O)c2)SC1=S | 106% | 89.9% | 110% | 108% | 139% | 98% | 113% | 105% | 125% | 103% |
| CCOC(=O)c1c(NC(=O)c2cccc(C(F)(F)F)c2)sc2cc(O)ccc12 | 98.1% | 98% | 99.3% | 99.9% | 102% | 81.3% | 101% | 109% | 107% | 98.9% |
| COc1cc(/C=C/C(=O)c2ccc(C)cc2)ccc1Oc1nc(NCCO)nc(N2CCOCC2)n1 | 52% | 102% | 104% | 69.2% | 63.6% | 76.9% | 97% | -50.7% (active) | 107% | 87% |
| N#Cc1c(-c2ccc(Cl)cc2)nc2c(-c3ccccc3)c(Nc3ccccc3)nn2c1N | 41.5% | 64% |  | -8.88% (active) | 35.2% | 72.3% | 29.5% | 25.1% | 57% | 63.6% |
| CN(C)CCCNc1c2ccc(Cl)cc2nc2c1oc1ccccc12 | 1.58% (active) | -9.39% (active) |  | -3.28% (active) | -1.97% (active) | 2.37% (active) | -40.4% (active) | 2.06% (active) | 1.47% (active) | 4% (active) |
| CCN1C(=S)N(CC)C2C1N=C(SC)N2/N=C/C=C/c1ccccc1[N+](=O)[O-] (stereo unspecified) | 92.9% | 92.3% |  | 93.5% | 79.7% | 93.6% | 92.8% | 101% | 120% | 101% |
| Nc1cc(-c2c[nH]c3ccc(Cl)cc23)nc2cc(-c3c[nH]c4ccc(Cl)cc34)nn12 | 71.3% | 56.8% |  | 12.1% | 28.9% | 28.8% | 44.2% | 60.5% | 93.2% | 53.4% |
| O=C(N/N=C/c1ccc(Br)s1)c1[nH]c2ccc(Br)cc2c1-c1ccccc1 | 52.6% | 48.2% |  | 3.52% (active) | 46.6% | -38.5% (active) | 28.8% | 11.5% | -44.3% (active) | 18.6% |
| Clc1ccc2c(NCCCN3CCOCC3)c3oc4ccc(Cl)cc4c3nc2c1 | 38.4% | 48.5% |  | 13% | 43.6% | 44.9% | 53.9% | -22.4% (active) | 44.5% | 57.2% |
| O=C(c1ccc(O)cc1)C1[C@H](c2ccc(Cl)cc2)[C@@H](c2ccccc2)NC12C(=O)Nc1ccc(Cl)cc12 (stereo partly specified) | 42.3% | 61.2% |  | 20.6% | 35.2% | 71.7% | 33.5% | 52.3% | 61% | 52.4% |
| c1ccc(CNc2ncnc3ccc(-c4cnc5[nH]ncc5c4)cc23)cc1 | 55.7% | 59.3% |  | 65.7% | 57.9% | 60.9% | 37.5% | 61.8% | 94% | 49.6% |
| OC1CCN(CCCOc2c3ccccc3nc3c2oc2ccc(Cl)cc23)CC1 | 11.1% | -1.27% (active) |  | 4.79% (active) | 14% | -51.4% (active) | 1.98% (active) | 11.7% | -13.1% (active) | 5.05% (active) |
